Assay outcomes from PubChem BioAssay.
Most compounds without a hit are left out; they make up all but 3.1% or so of the library.
EP2 antag = inhibitors of human EP2 prostaglandin E2 receptor. C6 glioma cells expressing human EP2, cAMP TR-FRET; cells stimulated with saturating PGE2. AID 1422. 0.52% of 260,000 active. inhibition, % at 25 µM;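 active = percent inhibition above 40 after rounding to a whole number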;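 also: rat C6 glioma host cells with rolipram phosphodiesterase inhibitor present; the protocol text gives 20 µM as final concentration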
EP2 mod = EP2 receptor (human) modulation; P43116; EP2-expressing cells, cAMP HTRF FRET, PGE2 co-stimulation; induction, % at 25 µM; 0.83% of 260,000 active;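 active = compounds whose cAMP rise, as percent of the full-agonist control response, exceeds 60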;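 also: rat C6 glioma line stably carrying human EP2 under a CMV promoter; the protocol text gives 20 µM as final concentration; 100% = response of wells given 1 µM PGE2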
KCC2 mod = modulates chloride dependent transport by human KCC2 | Q9H2X9 | KCC2 cells, thallium flux FluoZin-2 fluorescence | B-score of Tl+ flux slope (higher = more flux/activation; lower = inhibition) at 10 µM | 2.2% of 190,000 active | AID 1456;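 active = thallium flux slope and its plate-corrected score both differing from the plate sample mean at a set confidence after two filtering rounds, in either direction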;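 also: slope of fluorescence scaled to starting intensity during 10 to 20 s after thallium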
S1P3 antagonist = S1P3 (human) receptor antagonism; Q99500; CHO S1P3 NFAT-BLA reporter, FRET fluorescence, antagonist mode; inhibition, % at 4.98 µM; 0.27% of 170,000 active; AID 485;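 active = inhibition above the plate cutoff, the mean inhibition of test wells on that plate plus 3 SD, cut at about 28% in these data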;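 also: cells challenged with S1P at its EC80 of 0.8 µM; blue over green emission ratio from cleaved BLA substrate after 4 h stimulation; 0% = S1P-stimulated wells and 100% = unstimulated DMSO-only wells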
Target sequence (Q99500 whole entry, looked up): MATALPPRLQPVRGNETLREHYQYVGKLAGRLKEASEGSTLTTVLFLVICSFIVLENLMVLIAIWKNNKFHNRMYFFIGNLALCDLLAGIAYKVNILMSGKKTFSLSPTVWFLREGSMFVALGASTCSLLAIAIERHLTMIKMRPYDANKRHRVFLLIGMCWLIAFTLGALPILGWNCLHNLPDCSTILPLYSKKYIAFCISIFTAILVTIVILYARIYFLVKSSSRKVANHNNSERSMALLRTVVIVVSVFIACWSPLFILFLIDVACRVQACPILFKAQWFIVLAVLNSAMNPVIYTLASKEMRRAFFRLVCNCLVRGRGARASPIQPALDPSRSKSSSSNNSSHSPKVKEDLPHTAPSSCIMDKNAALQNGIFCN
* = called active by the depositor; / = no result given; + = active, no number.

SMILES | EP2 antag | EP2 mod | KCC2 mod | S1P3 antagonist
Cc1cc2oc(C(=O)NCc3nc(-c4ccccc4)no3)cc(=O)c2cc1C | 6.4 | -6.4 | / | /
Cc1ccc(-c2csc(NC(=O)CCNC(=O)c3ccc(Cl)cc3)n2)cc1 | 7.3 | 11.6 | 0.486 | 12.3
O=C(NC12CC3CC(CC(C3)C1)C2)N1CCC(n2nnc3cc(C(F)(F)F)ccc32)CC1 | 11.6 | 41.2 | / | /
COc1cc(OC)c(C2=NOC(C(=O)NCc3cccs3)C2)cc1Cl (configuration not stated) | 13.8 | -64.6 | -0.658 | 1.9
Cc1cc(OCc2nc(N)nc(N)c2-c2ccc(Cl)c(Cl)c2)ccc1[N+](=O)[O-] | 68.2* | -34.9 | / | /
O=C1c2ccccc2C(=O)c2c(Nc3ccc(CCO)cc3)ccc(O)c21 | 4.9 | -26.8 | -0.235 | -11.8
C/C(N[O-])=C(\C)[N+]([O-])=[Rh][Cl].CC(=N\[O-])/C(C)=N/[O-].NC(N)=[SH+] | 48.8* | 25.7 | / | /
Cc1sc2nc(C3CC3)n(C3CCN(CC(=O)N4CCC(C)CC4)CC3)c(=O)c2c1C | / | 2.2 | / | /
O=C1C=CC(=O)C(C2=C3C(=O)N(CCc4ccccc4)CC(=O)N3CCC2)=C1 | 89.9* | -53.4 | -0.397 | -12.7
CCOC(=O)C1(C)C=C(Nc2ccccc2)C(=O)N1c1ccccc1 (configuration not stated) | 6.6 | 61.5* | 0.507 | -0.1
O=C(NC(=S)Nc1cccnc1)c1cc2ccccc2o1 | 24.7 | -82.7 | 87.6* | 8.9
COC(=O)c1cc([N+](=O)[O-])c(-n2ccnc2)c([N+](=O)[O-])c1 | 5.3 | 62.7* | 0.907 | -3.2
CC(C)CNc1nc2c(c(=O)n(C)c(=O)n2C)n1Cc1cccc(Br)c1 | 5.0 | 61.9* | -0.0515 | /
C/C(=N\NC(=S)Nc1ccc(F)cc1)c1ccc2c(c1)OCCO2 | 6.4 | -9.6 | 48* | -2.0
Cc1cc(C)c(Nc2cc(S(=O)(=O)O)c(N)c3c2C(=O)c2ccccc2C3=O)c(C)c1 | 16.3 | 29.6 | -2.11 | -2.3
COc1ccc2cc(C#N)c(SCC(=O)NC(C)(C)C)nc2c1 | 13.6 | 40.3 | / | /
C=CCNC(=S)NNC(=O)c1ccc([N+](=O)[O-])cc1 | 8.3 | 12.2 | -0.378 | -22.8
Cc1nn(-c2cc(C)c3ccccc3n2)c2c1CCC2 | -0.1 | 63.8* | -0.719 | -10.2
O=C(CSc1nnc(-c2ccncc2)n1-c1ccc(Cl)cc1)NC1CCCC1 | 13.6 | -24.1 | / | /
COc1ccc(-n2nnnc2SCC(=O)N(C2CCCCC2)C2CCCCC2)cc1OC | 16.1 | 69.2* | / | /
Cc1ccc(C)c(-c2csc(N)c2C(=O)OC(C)C)c1 | 16.1 | 62.9* | -0.22 | /
Cc1cc2cc(C(c3nnnn3C(C)(C)C)N3CCN(Cc4ccccc4)CC3)c(=O)[nH]c2cc1C (configuration not stated) | 91.0* | 11.4 | / | /
CCSc1nc2sc3c(c2c(=O)n1C)CCCC3 | 6.8 | 60.8* | / | /
CN(C1=C(N2CCCCC2)C(=O)c2ccccc2C1=O)c1ccccc1 | 7.2 | 63.5* | -0.51 | /
CCc1cccc(C)c1NC(=O)C1CCN(S(=O)(=O)c2ccc(OC)c(OC)c2)CC1 | 12.9 | -4.7 | / | /
SMILES | EP2 antag | EP2 mod | KCC2 mod | S1P3 antagonist
O=C(CCCSc1nc(-c2ccco2)cc(C(F)(F)F)n1)NCCc1ccccc1 | 10.8 | -146.1 | / | /
CCOP1(=O)OCC2OC(n3cnc4c(N)ncnc43)C(O)C2O1 (configuration not stated) | 4.9 | 103.6* | 0.146 | -16.5
S=c1[nH]nc(COc2cccc3ccccc23)n1Cc1ccccc1 | 7.9 | -4.0 | 0.057 | 10.4
COc1ccc(CC(=S)N2CCOCC2)cc1F | 7.8 | 3.6 | 0.193 | -8.5
Fc1cccc(C2(NCc3ccnc(N4CCCC4)n3)CC2)c1 | 3.5 | -3.3 | / | /
Cc1ccc(-n2[nH]c(C)c(C=Nc3cc(C)ccn3)c2=O)cc1 | 9.2 | -4.3 | 4.24* | /
O=C(Nc1nc(=O)c2ccccc2s1)c1ccc(F)cc1 | 5.5 | 1.1 | 47.3* | /
Cn1cnc([N+](=O)[O-])c1[Se]c1nc(N)nc2c1ncn2[C@H]1O[C@@H](CO)[C@H](O)[C@H]1O | 42.2* | 0.8 | / | /
CC(C)C(=O)N1CCN(c2ccc(NC(=O)c3cccs3)cc2Cl)CC1 | 8.8 | -41.6 | -0.918 | -6.5
CCN(CC)S(=O)(=O)c1ccc(-c2nnc(SCc3nnc(-c4ccccc4)o3)o2)cc1 | 104.8* | 25.9 | / | -2.4
Oc1c(Cl)cc(-c2nc3cnccn3c2NCc2ccc3c(c2)OCO3)cc1Cl | 7.7 | -27.6 | / | /
COc1ccc(-c2nc3ccccc3[nH]2)cc1 | 7.6 | -35.9 | 0.0684 | /
CC(=O)[C@H]1CC[C@@H]2[C@]1(C)CC=C1[C@@]23C=C[C@@]2(C[C@H](O)CC[C@@]12C)[C@H](C(=O)O)[C@@H]3C(=O)O | 40.8* | 33.8 | / | /
Nc1ccccc1Sc1ccccc1[N+](=O)[O-] | 10.9 | 60.8* | 0.303 | -5.9
CNC(=S)NNC(=O)Cc1ccccc1 | 2.6 | 10.1 | / | /
CCc1nn(CC(=O)NCCCn2ccc(C)n2)c(=O)c2cc3sc(C)cc3n12 | / | 1.1 | / | /
Cc1ccc(C(=O)c2cc([N+](=O)[O-])ccc2N2CCCCC2)c(C)c1 | 5.7 | 63.1* | 0.837 | 20.3
O=C(CSc1nc2ccccc2n1CCc1ccccc1)c1ccc(O)c(O)c1 | 1.6 | 54.5 | 7.84* | 3.4
COc1ccc(NC(=S)NC(=O)c2ccccc2Cl)cc1 | 10.5 | -75.5 | 20.6* | -3.2
CC1(C)Oc2ccc(C(=O)c3cccs3)cc2NC1=O | 6.9 | -0.2 | / | /
Cc1ccnc(N2CCCC(C(=O)Nc3ccc(C(C)(C)C)cc3)C2)n1 (configuration not stated) | 8.2 | -42.8 | / | /
O=C(NNC(=S)NC1CCCCC1)c1cccs1 | 8.5 | 4.4 | -1.04 | -23.0
CCOC(=O)c1cc2c(ccn2C)n1Cc1ccccc1Cl | 7.0 | 63.3* | -0.489 | -14.0
O=[N+]([O-])c1ccc(O)c(/C=N/NC(=S)Nc2ccc(Cl)cc2Cl)c1 | 22.8 | -57.2 | 9.22* | 1.3
O=C(O)c1cc([N+](=O)[O-])ccc1N1CCCCC1 | 6.2 | 22.1 | -0.621 | -1.9
SMILES | EP2 antag | EP2 mod | KCC2 mod | S1P3 antagonist
O=C1c2ccccc2C(=O)c2c(NC3CCCCC3)ccc(Nc3ccc(S(=O)(=O)O)cc3)c21 | 71.0* | -14.5 | / | /
CC12CCC(C(=O)NCc3cccnc3)(OC1=O)C2(C)C (configuration not stated) | 15.6 | 12.6 | / | -26.8
CC1CCc2c(sc3nc(C4CC4)nc(SCC(=O)NCc4ccc5c(c4)OCO5)c23)C1 (configuration not stated) | 6.9 | 11.8 | / | /
O=C(C[n+]1ccc2ccccc2c1)c1ccc2ccc3ccccc3c2c1 | 59.1* | 24.5 | / | /
Cc1ccc(-c2csc(NC(=O)CCNC(=O)c3ccco3)n2)cc1 | 10.7 | -46.4 | -2.24 | 4.0
CC(/C=C/c1ccco1)=N\NC(=O)c1cc(C)[nH]n1 | 9.0 | 7.7 | / | /
CCOC(=O)COc1ccc(C2Oc3c(cccc3OC)C=C2[N+](=O)[O-])cc1 (configuration not stated) | 53.1* | -85.2 | / | /
C/C(=N\Nc1cc(C(F)(F)F)ccc1Cl)c1ccccc1O | 5.3 | 64.7* | 0.0431 | 3.7
CCc1ccc2c(c1)c(N=NC1=NC(=O)CS1)c(O)n2C | / | 15.6 | 9.41* | /
COc1ccc(S(=O)(=O)N2c3ccccc3OCC2C)cc1 (configuration not stated) | 7.1 | 15.2 | -0.156 | 14.9
COc1cccc(Cn2cc(C(=O)NCCN3CCCCCC3)nn2)c1 | 3.8 | -9.0 | / | /
